Measurements reported in PubChem BioAssay (EPA / NIEHS).
Active and inactive are the calls of the source. How the source made its calls: active means hit-call score of the fitted dose curve at least 0.9, where 1 is the maximum; inactive means score below 0.9.

Read-out: Heat shock 70 kDa protein 1 (HSPA1A), gene 3303
Assay: LTEA_HepaRG_HSPA1A: Life Technologies and Expression Analysis (LTEA) Assay for Heat shock 70 kDa protein 1 (HSPA1A) using HepaRG (AID 2283502)
Settings: mRNA level, 48 h; actives raise or lower the signal
Experimental: LTEA_HepaRG is a cell based, multiplexed-readout assay that uses HepaRG, a human liver cell line, with measurements taken at 48 hours after chemical dosing on a 96-well plate.LTEA_HepaRG_HSPA1A is one of 102 assay component(s) measured in the LTEA HepaRG cell culture assay. It is a marker of Oxidative Stress.Data from the assay component LTEA_HepaRG_HSPA1A was analyzed into 1 endpoint. This assay endpoint, LTEA_HepaRG_HSPA1A, was analyzed with bidirectional fitting relative to DMSO as the negative control and baseline of activity. Using a type of inducible reporter, measures of mRNA induction for gain or loss-of-signal activity can be used to understand regulation of transcription factor activity. To generalize the intended target to other relatable targets, this assay endpoint is annotated to the dna binding intended target family, where the subfamily is heat shock protein.
A total of 1060 chemcials from the ToxCast library were tested in eight-point concentration-response experiments. Cell culture and cytotoxicity assays were conducted at Thermo Fisher Scientific's Custom Services facility (Madison, WI). A single lot of human HepaRG cells (Thermo Fisher Scientific, Frederick, MD) was used for the cell culture experiments. 96-well format collagen type I coated plates of human HepaRG cells were prepared using established methods. Briefly, cryopreserved HepaRG cells were thawed, plated at a density of approximately 100,000 cells/well in HepaRG Thaw, Plate, and General Purpose media (HPRG770, Thermo Fisher Scientific), and incubated for 48 hours. 0.5% DMSO was selected as vehicle control to balance the requisite need of DMSO in HepaRG cultures to maintain differentiation (for example, baseline metabolism, proportions of hepatocytes vs. cholangiocytes), while enabling further hepatic receptor pathway activation (for example, PXR and CAR) in response to chemical exposure. 48 hours after plating, the culture medium was replaced with HepaRG Serum-Free Incudtion Media. Cells were exposed to each test chemical in duplicate and maintained in CO2 incubators for another 48 hours. Chemical plates were thawed to room temperature and 200x concentrations of treatment groups were prepared. 8-point conentration-reponse curves were made with the highest exposure at 100 uM, followed by half-log dilutions, all in 0.5% DMSO. Each test plate contained variouse controls, induction positive controls (1mM phenobarbital), cytotoxicity positive controls ([…] aflatoxin B1), vehicle controls (0.5% DMSO), and total lysis controls (0.5% DMSO). Cell morphology images were taken using an Essen IncuCyte FLR automated microscope, with six 96-well plates imaged in about 24 minutes. Images were captured and exported and JPEG files. Spent culture media was transfered to black-well plates for the LDH assay, and remaining media was sorted at -80 C for later use. Cells were treated with RLT buffer and frozen until shipped for gene expression analysis. Total RNA was isolated from the cell suspension in 75 uL of Buffer RLT (Qiagen, Germantown, MD 20874) by Quintiles/Expression Analysis (Durham, NC) using a custom isolation procedure. Total RNA from each plate well was transferred to a preamplification plate. Fluidigm's 96.96 Dynamic ArrayTM (Fluidigm, Amsterdam, the Netherlands) technology was used for gene expression analyses by quantitative reverse transcription polymerase chain reaction (qRT-PCR, performed by Quintiles/Expression Analysis, Durham, NC)89. Standard TaqManTM Assays (Applied Biosystems/ThermoFisher Scientific, Foster City, CA) were used to assess the expression of 93 genes selected based on their selectivity and sensitivity to important hepatic receptors known to be modulated by environmental chemicals; importance in human hepatocyte functionality; and hepatotoxicity. […]

Compound	outcome	AC50
O=C1CCCO1	inactive	
[As]#[In]	inactive	
CCOC(=O)[C@]1(c2ccccc2)Oc2ccccc2[C@@H]1N	inactive	
Clc1ccc(C(c2ccc(Cl)cc2)C(Cl)(Cl)Cl)cc1		23.3 µM (active)
Cc1ccc(N)cc1	inactive	
CN(C)[C@@H]1C(=O)C(C(N)=O)=C(O)[C@@]2(O)C(=O)C3=C(O)c4c(O)cccc4[C@@](C)(O)[C@H]3C[C@@H]12	inactive	
CNC(=O)Oc1cccc2c1OC(C)(C)C2	inactive	
CC(C)(C)OOC(C)(C)CCC(C)(C)OOC(C)(C)C	inactive	
Nc1ccc(Cl)cc1N		20.6 µM (active)
CC(C)(C)C(O)(CCc1ccc(Cl)cc1)Cn1cncn1 (stereo not given)	inactive	
COc1cc(C=O)cc2c1[C@H](COC(N)=O)[C@]1(OC(C)=O)ON2C[C@H]2[C@@H]1N2C(C)=O	inactive	
CCC12COCN1COC2	inactive	
CS(=O)(=O)NC(=O)c1cc(Oc2ccc(C(F)(F)F)cc2Cl)ccc1[N+](=O)[O-]	inactive	
Cc1ccc(N)c(N)c1	inactive	
ClCCOCCCl	inactive	
C[C@]12C=CC3=C4CCC(=O)C=C4CC[C@H]3[C@@H]1CC[C@@H]2O	inactive	
ClC1=C(Cl)[C@]2(Cl)[C@H]3[C@H]([C@@H]4C=C[C@H]3C4)[C@@]1(Cl)C2(Cl)Cl	inactive	
O=C(O)C1C2CCC(O2)C1C(=O)O (stereo not given)	inactive	
c1ccc(C2CO2)cc1 (stereo not given)	inactive	
CCC(C)c1ccc(O)cc1 (stereo not given)	inactive	

Compound	outcome	AC50
Nc1ccc(Oc2ccc(N)cc2)cc1	inactive	
Oc1ccc2ccc3cccc4ccc1c2c34	inactive	
O=[N+]([O-])c1ccc(Oc2ccc(Cl)cc2Cl)cc1	inactive	
Nc1cc(Cl)cc(C(=O)O)c1Cl	inactive	
Oc1ccccc1Cl	inactive	
CCOc1cccc(C2(N3CCN(c4ccccc4)CC3)CCC(C)CC2)c1 (stereo not given)	inactive	
CN(C)C(=O)Nc1ccc(Cl)cc1	inactive	
CC(C)(O)c1cnn2c(-c3ccc(F)c(-c4c(F)cccc4C#N)c3)cnc2n1	inactive	
CC(C)N(Cc1ccccc1)C(=O)C(C)(C)C	inactive	
O=C(N[C@H](c1ccccc1)[C@@H]1CN2CCC1CC2)c1c(Cl)ccc(C(F)(F)F)c1Cl		73.8 µM (active)
O=C(Oc1ccc(Br)cc1)N1CCN2CCC1CC2	inactive	
Clc1ccc(Cl)c(Cl)c1	inactive	
C=CCc1ccc2c(c1)OCO2	inactive	
CCC[CH2][Sn]([Cl])([CH2]CCC)[CH2]CCC		2.27 µM (active)
CC(O)CCO (stereo not given)	inactive	
CCCCC(CC)COC(=O)c1ccc(C(=O)OCC(CC)CCCC)c(C(=O)OCC(CC)CCCC)c1 (stereo not given)	inactive	
O=C(Nc1ccccc1)c1ccccc1I	inactive	
Cc1ccc([N+](=O)[O-])cc1	inactive	
Cc1cccc(N)c1N	inactive	
Cc1ccc(N=C=O)cc1N=C=O		30.4 µM (active)
